# Data: PubChem BioAssay (NCATS)
# Inconclusive results are not listed. Values without a mark were called inactive. The call rests on the fitted dose curve; in most records, active means well fitted inhibition curve with a large enough effect; inconclusive means small, poorly fitted or top-dose-only effect; inactive means no such curve, though single readings can be large or run the other way.
# Molecular target: RecQ-like DNA helicase BLM (Homo sapiens) (UniProt P54132)
# Experiment: qHTS Validation Assay for Inhibitors of Bloom's syndrome helicase (BLM) (AID 2364);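 further: plate controls were DMSO vehicle for no effect and enzyme-free control for full effect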
# Settings: BLM helicase DNA unwinding, fluorescence, in vitro; series mostly up to 57.1 µM; activity change, negative = inhibition: at the top concentration
# Summary of the method: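 Forked 20-bp duplex substrate (200 nM, TAMRA/BHQ-2) plus 2 mM ATP added after 15 min compound preincubation with 50 nM enzyme, pH 8.0, poly(dI-dC) 2.5 ug/ml. Strand separation followed by fluorescence (525/598 nm) over 2 h, normalized to enzyme-free and DMSO controls.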
# RecQ-like DNA helicase BLM (Homo sapiens), sequence (P54132 whole entry, looked up): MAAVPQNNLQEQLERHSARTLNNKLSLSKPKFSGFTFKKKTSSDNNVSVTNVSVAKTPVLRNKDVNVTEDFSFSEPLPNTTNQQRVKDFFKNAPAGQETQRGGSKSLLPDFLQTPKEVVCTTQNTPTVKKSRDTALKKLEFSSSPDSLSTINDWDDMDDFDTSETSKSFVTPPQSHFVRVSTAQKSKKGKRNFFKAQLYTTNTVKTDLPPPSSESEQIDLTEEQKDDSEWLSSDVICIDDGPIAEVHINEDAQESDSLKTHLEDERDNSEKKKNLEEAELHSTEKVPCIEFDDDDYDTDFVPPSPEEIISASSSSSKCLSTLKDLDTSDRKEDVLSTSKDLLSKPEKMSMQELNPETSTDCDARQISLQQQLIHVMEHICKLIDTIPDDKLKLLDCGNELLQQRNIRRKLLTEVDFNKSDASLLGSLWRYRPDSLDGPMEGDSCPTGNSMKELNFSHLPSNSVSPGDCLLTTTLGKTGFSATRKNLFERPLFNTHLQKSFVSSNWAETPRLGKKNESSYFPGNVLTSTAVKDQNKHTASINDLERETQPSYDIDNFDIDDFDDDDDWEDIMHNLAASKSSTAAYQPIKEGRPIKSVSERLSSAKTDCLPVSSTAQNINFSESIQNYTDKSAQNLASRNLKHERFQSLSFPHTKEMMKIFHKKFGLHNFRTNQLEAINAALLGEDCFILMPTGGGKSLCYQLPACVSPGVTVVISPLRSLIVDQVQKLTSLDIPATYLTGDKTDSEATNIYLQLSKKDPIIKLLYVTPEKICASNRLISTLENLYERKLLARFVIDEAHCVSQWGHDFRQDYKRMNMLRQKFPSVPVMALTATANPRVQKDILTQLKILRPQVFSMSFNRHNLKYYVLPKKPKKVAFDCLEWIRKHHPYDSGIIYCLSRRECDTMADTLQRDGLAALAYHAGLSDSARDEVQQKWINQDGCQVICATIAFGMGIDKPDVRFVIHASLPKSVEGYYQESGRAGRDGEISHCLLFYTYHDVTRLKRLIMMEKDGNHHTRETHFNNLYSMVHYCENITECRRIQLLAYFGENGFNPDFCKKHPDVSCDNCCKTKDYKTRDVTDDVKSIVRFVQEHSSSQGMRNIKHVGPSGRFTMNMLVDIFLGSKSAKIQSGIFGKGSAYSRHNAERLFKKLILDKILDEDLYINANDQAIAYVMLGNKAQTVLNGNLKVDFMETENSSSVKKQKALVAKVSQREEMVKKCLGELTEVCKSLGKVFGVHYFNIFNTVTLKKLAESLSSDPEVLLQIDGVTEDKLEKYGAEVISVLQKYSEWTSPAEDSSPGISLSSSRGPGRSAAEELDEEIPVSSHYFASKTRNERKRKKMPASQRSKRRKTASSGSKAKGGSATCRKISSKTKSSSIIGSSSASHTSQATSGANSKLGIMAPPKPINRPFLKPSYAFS
row,Compound,"activity change, negative = inhibition [%]"
1,COc1ccc2c(c1)CCC1C2CC[C@@]2(C)C1CC[C@@H]2NCCCCCCN1C(=O)C=CC1=O (some centres undefined),-10.4
2,NCCC1CCCC(CCN)N1 (centres undefined),-0.825
3,OC[C@H]1NC[C@@H](O)[C@@H]1O,-9.88
4,CC(C)NCC(O)COc1ccc(CC(N)=O)cc1 (centres undefined),-7.56
5,CCN(CC)CCOC(=O)c1cc(Cl)c(N)cc1OC,-5.57
6,OCC1NCC(O)C(O)C1O (centres undefined),-9
7,N=C(N)c1ccc(N)cc1,-3.97
8,CC(=O)C(C)=O,-10.7
9,CC(C)(C)NCC(O)COc1cccc2[nH]c(=O)[nH]c12 (centres undefined),-6.75
10,COc1ccc(-c2ccc(N)[n+](CCCC(=O)O)n2)cc1,-10.4
11,C=C(C)C1CC=C(C(=O)O)CC1 (centres undefined),-7.81
12,CN[C@H](CC(=O)O)C(=O)O,-6.51
13,C[C@@H](NCCc1ccc(O)cc1)[C@@H](O)c1ccc(O)cc1,-9.7
14,COc1cc(CC(=O)O)ccc1O,-6.95
